{
  "source": "PubChem BioAssay AID1347076",
  "about": "(National Center for Advancing Translational Sciences (NCATS), 2019)",
  "note": "About 13,000 (3.2%) of roughly 400,000 compounds were called active. A call without a number means that no potency is given here. Not shown: some 18% with an inconclusive outcome. The call rests on the fitted dose curve; in most records, active means well fitted cell-killing curve with a large enough effect; inconclusive means small, poorly fitted or top-dose-only effect, or effect the other way; inactive means flat fitted curve, though single readings scatter. Only a selection was taken, and actives are over-represented in it overall. Potency means the concentration at half of the fitted maximal effect.",
  "data": [
    {"assay": "qHTS assay for MDR1-selective chemotherapeutics: Primary screen using the drug-selected MDR subline cells KB-V1; further: nearly all actives have a fitted effect of over 60% in size", "conditions": "KB-V1 MDR cells viability, CellTiter-Glo, 72 h; series mostly up to 46.1 µM", "outline": "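Cytotoxicity via CellTiter-Glo luminescence after 72 h compound exposure at 37 degrees C. Cells: drug-selected KB-V1 line, DMEM phenol-red free plus 10% FBS. Compounds tested at multiple concentrations; normalized data fitted to concentration-effect curves.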", "values": [
      {"molecule": "COc1ccc(S(=O)(=O)NCCCCOc2ccc(Cl)cc2)cc1", "Potency": "inactive"},
      {"molecule": "CC(C)Oc1cccc(-c2cnc(N3CCC(C(N)=O)CC3)s2)c1", "Potency": "inactive"},
      {"molecule": "Oc1c(Cl)cc(Cl)c(Cl)c1Cc1c(O)c(Cl)cc(Cl)c1Cl", "Potency": "5.17 µM (active)"},
      {"molecule": "COc1ccc(CC(=O)Nc2ccc(-c3nc4ccccc4s3)c(C)c2)cc1", "Potency": "inactive"},
      {"molecule": "O=C(NCC1CCCO1)c1cc2c([nH]c3ccccc32)c(-c2ccc(F)cc2)n1", "note": "(stereo not given)", "Potency": "11.6 µM (active)"},
      {"molecule": "CCc1nn(CCCC(=O)NCc2ccccc2OC)c(=O)c2cc3occc3n12", "Potency": "inactive"},
      {"molecule": "O=C(COc1ccc2c(C(F)(F)F)cc(=O)oc2c1)Nc1ccc2c(c1)OCCO2", "Potency": "inactive"},
      {"molecule": "COc1ccc(NC(=O)C2Cc3c(-c4ccc5c(c4)OCO5)ccnc3O2)cn1", "note": "(stereo not given)", "Potency": "20.6 µM (active)"},
      {"molecule": "CSCCC(NC(=O)COc1ccccc1)C(=O)Nc1ccc(C)cc1", "note": "(stereo not given)", "Potency": "inactive"},
      {"molecule": "CC1=C(C(=O)OCC(C)C)C(c2ccc(OCc3ccccc3)cc2)N2C(=O)CCSC2=N1", "note": "(stereo not given)", "Potency": "inactive"},
      {"molecule": "CCOc1ccc(S(=O)(=O)N2CCN=C2Cc2ccccc2)cc1C", "Potency": "inactive"},
      {"molecule": "Cc1noc(C)c1NC(=O)N(C)C[C@@H]1Oc2cc(Br)ccc2S(=O)(=O)N([C@@H](C)CO)C[C@H]1C", "Potency": "inactive"},
      {"molecule": "COc1ccc(CNC(=O)CCCn2nc(C)c([N+](=O)[O-])c2C)cc1", "Potency": "25.9 µM (active)"},
      {"molecule": "O=S(=O)(/N=C(/Nc1ccccn1)c1ccccc1)c1ccc(Cl)cc1", "Potency": "14.6 µM (active)"},
      {"molecule": "COc1cccc2c1C(=O)c1c(O)c3c(c(O)c1C2=O)CC(O)(C(C)=NNC(=O)c1ccc(Cl)c(Cl)c1)CC3OC1CC(N)C(O)C(C)O1", "note": "(stereo not given)", "Potency": "23.1 µM (active)"},
      {"molecule": "COc1cccc(OC)c1C(=O)N1CCN(Cc2ccccc2F)CC1", "Potency": "inactive"},
      {"molecule": "CCC1=Nc2cc(C(=O)NCCN3CCCC3)ccc2Sc2ccc(C)cc21", "Potency": "inactive"},
      {"molecule": "O=C(NCc1ccc(F)cc1)c1cc(C2CCCCN2C(=O)C2CCCCC2)on1", "note": "(stereo not given)", "Potency": "inactive"},
      {"molecule": "CCc1cccc(NC(=O)c2cnc(N3CCOCC3)c3ccccc23)c1", "Potency": "inactive"},
      {"molecule": "CC1CCCCN1C(=O)CCS(=O)(=O)Cc1ccccc1", "note": "(stereo not given)", "Potency": "inactive"},
      {"molecule": "COc1cc(OC)cc(C(=O)N[C@H](C(=O)OCC(=O)NC(C)c2ccccc2)C(C)C)c1", "note": "(stereo not given in full)", "Potency": "23.1 µM (active)"},
      {"molecule": "O=S1(=O)CC(N2CCC(Cc3ccccc3)CC2)CN1Cc1ccccc1", "note": "(stereo not given)", "Potency": "inactive"},
      {"molecule": "OC(CBr)CN1CCCCC1", "note": "(stereo not given)", "Potency": "inactive"},
      {"molecule": "COc1ccc(COC(=O)NC(C(=O)O)c2ccccc2)cc1", "note": "(stereo not given)", "Potency": "inactive"},
      {"molecule": "COc1ccc(NC(=O)N2CCCC(c3nc(-c4ccc(F)cc4)no3)C2)cc1", "note": "(stereo not given)", "Potency": "inactive"},
      {"molecule": "Cc1cccc(C(=O)NC2CCN(CC(=O)Nc3cccc(Cl)c3)CC2)c1", "Potency": "inactive"},
      {"molecule": "COc1ncnc2c1ncn2CCCNCCN1CCOCC1", "Potency": "inactive"},
      {"molecule": "CSCC(NS(=O)(=O)c1ccc(C)cc1)C(=O)O", "note": "(stereo not given)", "Potency": "inactive"},
      {"molecule": "O=C(Nc1cccn(Cc2c(Cl)cccc2Cl)c1=O)c1ccc(Cl)cc1", "Potency": "3.66 µM (active)"},
      {"molecule": "COC(=O)C(Cc1c[nH]c2ccccc12)NC(=O)CCNC(=O)c1ccco1", "note": "(stereo not given)", "Potency": "inactive"},
      {"molecule": "O=c1cc(N2CCCCC2)c(-c2ccccc2)nn1Cc1cccc(F)c1", "Potency": "inactive"},
      {"molecule": "Cc1ccc(S(=O)(=O)Cc2cc(-c3ccc(Cl)cc3)no2)cc1", "Potency": "inactive"},
      {"molecule": "COC(=O)c1ccc2c(=O)n(CCN3CCOCC3)c(SCC(=O)Nc3cccc(OC)c3)nc2c1", "Potency": "inactive"},
      {"molecule": "Cn1c(CNC(=O)C(C)(C)C)nc2ccccc21", "Potency": "inactive"},
      {"molecule": "COc1cc(C=NC2CCCCC2)ccc1O", "Potency": "inactive"},
      {"molecule": "c1ccc(CCc2nc(-c3ccncc3)no2)cc1", "Potency": "inactive"},
      {"molecule": "CNC(=O)c1sc(Nc2ccc(OCc3ccccc3)cc2)nc1C", "Potency": "8.2 µM (active)"},
      {"molecule": "FC(F)(F)c1ccccc1Cc1c(-c2ccccc2)nc2c3ccccc3ccn12", "Potency": "inactive"},
      {"molecule": "CC(C)CC1C(=O)N(Cc2cn(CC3CCCCC3)nn2)CCS(=O)(=O)N1Cc1ccc(-c2ccc(Cl)cc2)cc1", "note": "(stereo not given)", "Potency": "inactive"},
      {"molecule": "CCc1nnc2c3ccccc3nc(N3CCN(c4ccc(C)cc4C)CC3)n12", "Potency": "inactive"},
      {"molecule": "O=C(Nc1cccn(Cc2ccccc2Cl)c1=O)NC1CCCCC1", "Potency": "inactive"},
      {"molecule": "O=C1c2ccccc2C(=O)c2c1cccc2N1CCN(C/C=C/c2ccccc2)CC1", "Potency": "inactive"},
      {"molecule": "Cc1cc2c(=O)n(C)c(SCC(=O)c3cc4ccccc4o3)nc2s1", "Potency": "inactive"},
      {"molecule": "CCn1ncc(C2=NOC(C(=O)N3CCN(c4ccccc4)CC3)C2)c1C", "note": "(stereo not given)", "Potency": "inactive"},
      {"molecule": "C/C(CC(=O)NCc1ccc(Cl)cc1)=N\\NC(=O)COc1ccc(C)cc1Br", "Potency": "8.2 µM (active)"},
      {"molecule": "CN(C)c1ccc(/C=C/C(=O)c2ccc(C(C)(C)C)cc2)cc1[N+](=O)[O-]", "Potency": "18.4 µM (active)"},
      {"molecule": "NS(=O)(=O)c1ccc(CNC(=O)c2cc(S(=O)(=O)N3CCOCC3)ccc2N2CCCC2)cc1", "Potency": "inactive"},
      {"molecule": "CC1CN(c2nc(Nc3ccccc3)nc(N)c2[N+](=O)[O-])CC(C)O1", "note": "(stereo not given)", "Potency": "inactive"},
      {"molecule": "CC(=O)c1nn(-c2ccccc2)c(=Nc2ccccc2)cc1C", "Potency": "inactive"},
      {"molecule": "Cc1ccc(S(=O)(=O)N[C@H]2CCC[C@@H]2O)cc1", "Potency": "inactive"}
    ]}
  ]
}
